Measurements reported in the supplement of paper PMC11732987, “Enantioselective OTUD7B fragment discovery through chemoproteomics screening and high-throughput optimisation” (Communications Chemistry, 2025).

Assays:
Assay in all cases: log2 ratio of Biotin-Ahx-Ub-VS probe labelling (fragment/DMSO); higher = less target engagement (more negative = stronger competition), active = hit call of the paper (q ≤ 0.05, log2 ratio ≤ -1)
Conditions in all cases: compound concentration: 200 uM; treatment time: 3 h
USP42 = target: T1, USP42 (UniProt Q9H9J4)
T1 sequence (whole entry): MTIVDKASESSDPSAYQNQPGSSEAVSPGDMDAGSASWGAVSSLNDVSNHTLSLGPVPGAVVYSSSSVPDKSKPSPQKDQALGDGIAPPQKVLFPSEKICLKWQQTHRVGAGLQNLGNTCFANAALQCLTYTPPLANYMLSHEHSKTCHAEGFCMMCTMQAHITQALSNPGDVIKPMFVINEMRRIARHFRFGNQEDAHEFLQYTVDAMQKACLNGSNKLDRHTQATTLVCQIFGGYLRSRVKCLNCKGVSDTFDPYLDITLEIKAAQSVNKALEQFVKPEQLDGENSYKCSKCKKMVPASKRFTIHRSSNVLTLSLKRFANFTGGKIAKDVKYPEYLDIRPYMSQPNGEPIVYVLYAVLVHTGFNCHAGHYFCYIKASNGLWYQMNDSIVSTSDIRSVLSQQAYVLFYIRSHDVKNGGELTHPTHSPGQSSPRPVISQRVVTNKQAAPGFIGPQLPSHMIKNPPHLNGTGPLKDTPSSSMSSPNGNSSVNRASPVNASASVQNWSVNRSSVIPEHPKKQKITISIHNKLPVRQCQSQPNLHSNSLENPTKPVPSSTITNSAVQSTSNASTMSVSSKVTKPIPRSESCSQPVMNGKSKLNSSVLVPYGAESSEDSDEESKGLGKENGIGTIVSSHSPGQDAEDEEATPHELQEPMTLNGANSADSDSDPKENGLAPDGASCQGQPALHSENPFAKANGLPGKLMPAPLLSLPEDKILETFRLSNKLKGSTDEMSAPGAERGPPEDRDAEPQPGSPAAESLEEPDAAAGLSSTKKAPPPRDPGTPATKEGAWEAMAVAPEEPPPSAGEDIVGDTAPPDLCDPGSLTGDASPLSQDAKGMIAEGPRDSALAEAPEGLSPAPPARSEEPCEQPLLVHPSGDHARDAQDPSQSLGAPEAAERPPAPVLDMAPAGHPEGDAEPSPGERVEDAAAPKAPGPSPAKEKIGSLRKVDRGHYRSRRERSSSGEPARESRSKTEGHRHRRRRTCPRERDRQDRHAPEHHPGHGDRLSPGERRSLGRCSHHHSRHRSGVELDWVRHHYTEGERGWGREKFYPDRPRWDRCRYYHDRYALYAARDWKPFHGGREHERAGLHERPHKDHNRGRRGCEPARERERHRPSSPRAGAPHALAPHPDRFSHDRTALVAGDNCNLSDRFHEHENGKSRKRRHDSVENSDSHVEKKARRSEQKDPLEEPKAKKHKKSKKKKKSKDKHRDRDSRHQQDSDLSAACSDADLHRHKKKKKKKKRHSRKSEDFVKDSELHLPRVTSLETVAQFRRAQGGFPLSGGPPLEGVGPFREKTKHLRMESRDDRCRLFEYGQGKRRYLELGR
In short: (§1)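 Using Biotin-Ahx-Ub-VS at 0.5 µM final for 1 h, DUBs were labelled in HEK293T lysate (495 µg per sample) that had first been treated in triplicate with fragment at 200 µM or vehicle for 3 h. NeutrAvidin enrichment, LysC and trypsin digestion and diaPASEF LC-MS/MS followed. Spectronaut label-free quantities were global-median-normalised. Values are average log2 fragment/vehicle ratios by unpaired t-test, using proteins with ≥2 unique peptides.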

USP46 = USP46 (UniProt P62068)
In short: as §1

USP47 = target: T2, USP47 (UniProt Q96K76)
T2 sequence (whole entry): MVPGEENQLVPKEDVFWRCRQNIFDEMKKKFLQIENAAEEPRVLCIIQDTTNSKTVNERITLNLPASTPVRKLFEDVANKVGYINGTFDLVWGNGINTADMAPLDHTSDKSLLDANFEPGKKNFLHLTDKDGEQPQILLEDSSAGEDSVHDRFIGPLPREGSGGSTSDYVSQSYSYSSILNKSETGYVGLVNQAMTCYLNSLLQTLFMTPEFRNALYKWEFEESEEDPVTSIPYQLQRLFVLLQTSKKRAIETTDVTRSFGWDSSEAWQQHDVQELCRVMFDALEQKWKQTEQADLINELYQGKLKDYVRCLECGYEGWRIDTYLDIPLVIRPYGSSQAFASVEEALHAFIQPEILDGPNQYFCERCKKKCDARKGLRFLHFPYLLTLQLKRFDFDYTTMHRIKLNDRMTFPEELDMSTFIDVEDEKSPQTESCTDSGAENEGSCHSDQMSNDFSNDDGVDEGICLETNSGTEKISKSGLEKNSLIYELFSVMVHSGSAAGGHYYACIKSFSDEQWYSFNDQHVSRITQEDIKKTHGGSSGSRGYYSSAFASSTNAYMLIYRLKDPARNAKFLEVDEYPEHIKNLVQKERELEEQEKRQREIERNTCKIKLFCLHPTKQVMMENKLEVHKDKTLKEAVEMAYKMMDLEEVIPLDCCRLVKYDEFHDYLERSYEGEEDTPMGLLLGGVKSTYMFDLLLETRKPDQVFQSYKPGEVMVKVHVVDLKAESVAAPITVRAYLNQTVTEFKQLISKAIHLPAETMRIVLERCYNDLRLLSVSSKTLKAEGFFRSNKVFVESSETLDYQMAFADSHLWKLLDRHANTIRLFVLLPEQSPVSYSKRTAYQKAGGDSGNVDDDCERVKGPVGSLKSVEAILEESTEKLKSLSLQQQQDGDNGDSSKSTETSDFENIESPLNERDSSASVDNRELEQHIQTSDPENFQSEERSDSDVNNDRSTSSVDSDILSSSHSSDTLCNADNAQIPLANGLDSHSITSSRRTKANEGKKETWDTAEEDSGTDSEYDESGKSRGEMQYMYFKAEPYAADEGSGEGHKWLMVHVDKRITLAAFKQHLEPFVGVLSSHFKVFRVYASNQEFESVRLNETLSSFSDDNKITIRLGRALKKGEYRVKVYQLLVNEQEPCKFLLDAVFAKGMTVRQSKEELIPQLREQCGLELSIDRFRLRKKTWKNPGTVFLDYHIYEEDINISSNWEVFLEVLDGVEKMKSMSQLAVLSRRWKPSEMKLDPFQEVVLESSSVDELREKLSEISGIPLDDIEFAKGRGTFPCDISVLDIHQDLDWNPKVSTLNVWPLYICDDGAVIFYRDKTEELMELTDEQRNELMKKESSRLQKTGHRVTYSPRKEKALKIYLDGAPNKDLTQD
In short: as §1

USP48 = target: T3, USP48 (UniProt Q86UV5)
T3 sequence (whole entry): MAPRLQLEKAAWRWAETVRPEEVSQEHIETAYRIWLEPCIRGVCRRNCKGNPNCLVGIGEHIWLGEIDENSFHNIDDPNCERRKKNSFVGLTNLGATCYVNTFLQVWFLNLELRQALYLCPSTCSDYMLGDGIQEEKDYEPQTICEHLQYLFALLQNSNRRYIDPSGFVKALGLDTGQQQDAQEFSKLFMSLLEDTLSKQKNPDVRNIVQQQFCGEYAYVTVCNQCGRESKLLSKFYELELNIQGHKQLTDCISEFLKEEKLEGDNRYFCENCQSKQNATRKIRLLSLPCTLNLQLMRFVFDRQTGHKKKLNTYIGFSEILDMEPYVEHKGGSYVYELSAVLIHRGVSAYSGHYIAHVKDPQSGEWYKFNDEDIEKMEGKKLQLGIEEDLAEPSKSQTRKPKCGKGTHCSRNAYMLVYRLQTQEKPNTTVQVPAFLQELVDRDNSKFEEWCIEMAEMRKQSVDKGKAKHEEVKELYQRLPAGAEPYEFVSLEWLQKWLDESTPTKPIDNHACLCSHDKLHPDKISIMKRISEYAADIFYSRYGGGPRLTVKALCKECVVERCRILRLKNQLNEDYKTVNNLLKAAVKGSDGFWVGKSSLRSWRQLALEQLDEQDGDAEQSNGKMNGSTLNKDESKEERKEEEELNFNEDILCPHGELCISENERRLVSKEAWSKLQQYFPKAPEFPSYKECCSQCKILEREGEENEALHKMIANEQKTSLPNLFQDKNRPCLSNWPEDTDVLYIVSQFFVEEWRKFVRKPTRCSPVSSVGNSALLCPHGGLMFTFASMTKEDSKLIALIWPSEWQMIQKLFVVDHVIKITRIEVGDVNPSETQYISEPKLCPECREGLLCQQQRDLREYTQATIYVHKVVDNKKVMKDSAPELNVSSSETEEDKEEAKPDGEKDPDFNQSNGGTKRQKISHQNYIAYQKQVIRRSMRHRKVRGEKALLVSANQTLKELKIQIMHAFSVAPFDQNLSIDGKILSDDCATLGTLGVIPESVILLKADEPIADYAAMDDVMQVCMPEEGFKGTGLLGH
In short: as §1

USP5 = target: T4, USP5 (UniProt P45974)
T4 sequence (whole entry): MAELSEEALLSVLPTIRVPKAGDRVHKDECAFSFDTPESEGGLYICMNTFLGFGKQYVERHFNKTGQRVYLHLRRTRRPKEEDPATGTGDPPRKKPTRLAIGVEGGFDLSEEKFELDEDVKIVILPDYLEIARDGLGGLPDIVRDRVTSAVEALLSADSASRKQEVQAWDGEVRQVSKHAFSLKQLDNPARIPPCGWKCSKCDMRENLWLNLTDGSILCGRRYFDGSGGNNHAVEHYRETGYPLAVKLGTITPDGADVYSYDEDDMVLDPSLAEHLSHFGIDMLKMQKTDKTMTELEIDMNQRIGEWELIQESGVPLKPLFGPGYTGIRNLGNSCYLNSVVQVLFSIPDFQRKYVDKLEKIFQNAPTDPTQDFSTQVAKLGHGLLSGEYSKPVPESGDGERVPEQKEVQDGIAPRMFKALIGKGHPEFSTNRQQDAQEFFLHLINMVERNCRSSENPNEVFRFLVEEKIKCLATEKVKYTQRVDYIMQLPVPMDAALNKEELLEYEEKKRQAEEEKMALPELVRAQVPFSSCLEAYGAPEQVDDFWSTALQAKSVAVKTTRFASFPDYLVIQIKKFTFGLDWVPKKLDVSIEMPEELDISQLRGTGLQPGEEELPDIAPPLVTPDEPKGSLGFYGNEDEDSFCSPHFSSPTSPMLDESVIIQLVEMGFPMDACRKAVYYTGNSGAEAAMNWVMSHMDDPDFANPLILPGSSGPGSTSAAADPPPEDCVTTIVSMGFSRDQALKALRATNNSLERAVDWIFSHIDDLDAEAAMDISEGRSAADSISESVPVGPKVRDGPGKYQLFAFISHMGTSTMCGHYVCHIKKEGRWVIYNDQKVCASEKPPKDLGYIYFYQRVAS
In short: as §1

USP54 = USP54 (UniProt Q70EL1)
In short: as §1

USP7 = USP7 (UniProt Q93009)
In short: as §1

USP8 = target: T5, USP8 (UniProt P40818)
T5 sequence (whole entry): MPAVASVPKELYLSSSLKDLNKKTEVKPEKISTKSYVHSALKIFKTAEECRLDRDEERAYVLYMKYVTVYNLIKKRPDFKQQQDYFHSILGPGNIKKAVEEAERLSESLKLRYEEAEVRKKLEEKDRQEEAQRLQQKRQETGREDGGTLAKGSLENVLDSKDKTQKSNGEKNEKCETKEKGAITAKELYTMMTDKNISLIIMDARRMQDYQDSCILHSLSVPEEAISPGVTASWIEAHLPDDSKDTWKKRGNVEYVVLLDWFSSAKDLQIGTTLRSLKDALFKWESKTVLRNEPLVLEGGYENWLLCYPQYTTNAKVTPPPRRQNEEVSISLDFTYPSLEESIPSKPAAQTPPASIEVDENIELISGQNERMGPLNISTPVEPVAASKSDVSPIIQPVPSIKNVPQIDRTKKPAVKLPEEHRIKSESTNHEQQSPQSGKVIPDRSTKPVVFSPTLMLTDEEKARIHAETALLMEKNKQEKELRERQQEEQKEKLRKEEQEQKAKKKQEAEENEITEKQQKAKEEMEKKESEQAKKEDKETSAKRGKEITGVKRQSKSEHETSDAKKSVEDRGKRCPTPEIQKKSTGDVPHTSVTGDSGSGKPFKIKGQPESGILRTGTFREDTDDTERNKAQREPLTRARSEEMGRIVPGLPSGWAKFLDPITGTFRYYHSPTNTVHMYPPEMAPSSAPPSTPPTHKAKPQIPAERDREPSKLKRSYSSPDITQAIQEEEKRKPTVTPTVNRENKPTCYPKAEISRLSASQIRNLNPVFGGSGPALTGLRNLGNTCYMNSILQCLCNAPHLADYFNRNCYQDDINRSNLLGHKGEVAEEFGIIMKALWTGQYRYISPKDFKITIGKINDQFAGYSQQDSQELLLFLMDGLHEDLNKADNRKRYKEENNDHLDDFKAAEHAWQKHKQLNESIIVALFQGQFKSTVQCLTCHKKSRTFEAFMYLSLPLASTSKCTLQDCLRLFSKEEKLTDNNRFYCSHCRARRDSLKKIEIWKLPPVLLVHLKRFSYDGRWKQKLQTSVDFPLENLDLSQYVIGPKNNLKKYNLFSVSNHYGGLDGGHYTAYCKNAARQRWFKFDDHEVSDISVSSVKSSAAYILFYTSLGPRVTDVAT
In short: as §1

USP9X = USP9X (UniProt Q93008)
In short: as §1

UniProt O00487 = target: UniProt O00487
In short: as §1

Measured: log2 ratio of Biotin-Ahx-Ub-VS probe labelling

USP9X, sequence (Q93008 whole entry): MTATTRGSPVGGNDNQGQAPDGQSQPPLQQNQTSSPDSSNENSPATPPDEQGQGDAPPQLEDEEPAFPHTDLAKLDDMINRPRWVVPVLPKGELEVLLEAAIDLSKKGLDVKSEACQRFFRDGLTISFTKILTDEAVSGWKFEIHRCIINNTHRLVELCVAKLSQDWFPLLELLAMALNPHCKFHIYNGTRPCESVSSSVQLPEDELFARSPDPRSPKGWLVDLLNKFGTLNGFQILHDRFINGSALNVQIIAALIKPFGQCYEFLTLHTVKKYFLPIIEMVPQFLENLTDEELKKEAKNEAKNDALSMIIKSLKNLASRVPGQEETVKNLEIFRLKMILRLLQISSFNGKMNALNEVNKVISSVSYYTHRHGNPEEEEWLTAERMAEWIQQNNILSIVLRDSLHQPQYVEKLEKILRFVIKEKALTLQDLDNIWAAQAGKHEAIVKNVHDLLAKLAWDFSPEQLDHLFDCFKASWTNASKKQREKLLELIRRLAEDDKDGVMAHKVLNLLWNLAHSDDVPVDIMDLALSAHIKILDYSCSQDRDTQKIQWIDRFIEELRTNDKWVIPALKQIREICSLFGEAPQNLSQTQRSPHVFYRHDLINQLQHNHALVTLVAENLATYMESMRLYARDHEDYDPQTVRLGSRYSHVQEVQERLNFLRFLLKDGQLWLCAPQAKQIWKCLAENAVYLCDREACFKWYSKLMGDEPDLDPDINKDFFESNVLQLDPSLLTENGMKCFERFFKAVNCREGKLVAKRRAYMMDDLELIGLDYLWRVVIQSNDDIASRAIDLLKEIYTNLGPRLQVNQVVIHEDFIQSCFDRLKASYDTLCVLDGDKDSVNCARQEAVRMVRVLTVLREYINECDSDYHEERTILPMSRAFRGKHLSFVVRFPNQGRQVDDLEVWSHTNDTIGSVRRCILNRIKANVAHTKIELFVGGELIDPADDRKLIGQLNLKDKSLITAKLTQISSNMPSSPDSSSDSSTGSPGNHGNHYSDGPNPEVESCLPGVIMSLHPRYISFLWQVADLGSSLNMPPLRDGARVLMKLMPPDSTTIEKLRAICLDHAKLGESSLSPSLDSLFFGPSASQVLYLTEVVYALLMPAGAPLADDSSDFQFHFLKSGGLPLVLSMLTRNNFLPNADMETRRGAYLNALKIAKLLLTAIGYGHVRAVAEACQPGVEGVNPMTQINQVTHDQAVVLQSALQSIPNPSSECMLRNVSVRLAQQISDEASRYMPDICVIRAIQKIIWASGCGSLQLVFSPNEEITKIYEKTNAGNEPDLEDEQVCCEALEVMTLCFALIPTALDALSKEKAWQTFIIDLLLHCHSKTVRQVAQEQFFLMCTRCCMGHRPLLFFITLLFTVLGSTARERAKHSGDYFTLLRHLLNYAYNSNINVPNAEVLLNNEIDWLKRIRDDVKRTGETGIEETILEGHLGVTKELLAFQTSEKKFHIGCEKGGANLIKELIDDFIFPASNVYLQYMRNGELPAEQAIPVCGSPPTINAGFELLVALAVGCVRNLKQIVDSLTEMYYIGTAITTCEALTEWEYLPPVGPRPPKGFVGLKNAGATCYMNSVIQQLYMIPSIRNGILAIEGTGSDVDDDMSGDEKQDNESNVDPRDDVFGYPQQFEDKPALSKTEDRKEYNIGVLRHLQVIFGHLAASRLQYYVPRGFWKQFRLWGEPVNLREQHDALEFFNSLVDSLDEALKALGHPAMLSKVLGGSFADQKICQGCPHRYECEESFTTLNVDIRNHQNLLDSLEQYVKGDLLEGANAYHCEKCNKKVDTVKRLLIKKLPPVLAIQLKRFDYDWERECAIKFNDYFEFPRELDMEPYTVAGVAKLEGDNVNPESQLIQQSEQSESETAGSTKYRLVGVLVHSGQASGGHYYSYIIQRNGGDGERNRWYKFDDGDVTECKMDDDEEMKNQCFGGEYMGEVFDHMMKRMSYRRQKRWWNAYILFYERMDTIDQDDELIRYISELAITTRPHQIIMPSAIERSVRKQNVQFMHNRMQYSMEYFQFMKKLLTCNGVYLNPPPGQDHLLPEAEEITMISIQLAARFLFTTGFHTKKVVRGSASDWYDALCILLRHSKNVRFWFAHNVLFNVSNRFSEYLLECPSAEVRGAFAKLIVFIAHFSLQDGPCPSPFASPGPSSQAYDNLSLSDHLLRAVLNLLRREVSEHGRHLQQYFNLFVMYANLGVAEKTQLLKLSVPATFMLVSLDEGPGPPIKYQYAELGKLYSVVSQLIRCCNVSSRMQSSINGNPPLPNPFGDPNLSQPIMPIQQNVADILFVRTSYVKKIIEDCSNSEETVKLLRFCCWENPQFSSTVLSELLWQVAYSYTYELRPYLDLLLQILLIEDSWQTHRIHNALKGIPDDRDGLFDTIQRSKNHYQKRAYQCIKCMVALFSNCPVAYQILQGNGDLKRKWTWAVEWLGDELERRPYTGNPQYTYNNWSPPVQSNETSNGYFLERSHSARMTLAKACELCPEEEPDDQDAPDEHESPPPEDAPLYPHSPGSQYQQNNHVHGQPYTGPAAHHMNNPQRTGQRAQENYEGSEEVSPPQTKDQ
USP46, sequence (P62068 whole entry): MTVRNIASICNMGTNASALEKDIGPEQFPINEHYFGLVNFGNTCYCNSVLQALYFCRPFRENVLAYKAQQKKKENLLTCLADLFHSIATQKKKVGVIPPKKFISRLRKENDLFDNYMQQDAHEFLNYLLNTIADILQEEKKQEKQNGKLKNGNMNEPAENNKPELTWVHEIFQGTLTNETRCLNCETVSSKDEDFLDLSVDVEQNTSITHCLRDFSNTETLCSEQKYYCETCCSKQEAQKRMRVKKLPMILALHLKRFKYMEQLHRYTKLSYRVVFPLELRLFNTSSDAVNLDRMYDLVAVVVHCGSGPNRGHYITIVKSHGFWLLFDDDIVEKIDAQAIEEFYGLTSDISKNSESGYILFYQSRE
UniProt O00487, sequence (O00487 whole entry): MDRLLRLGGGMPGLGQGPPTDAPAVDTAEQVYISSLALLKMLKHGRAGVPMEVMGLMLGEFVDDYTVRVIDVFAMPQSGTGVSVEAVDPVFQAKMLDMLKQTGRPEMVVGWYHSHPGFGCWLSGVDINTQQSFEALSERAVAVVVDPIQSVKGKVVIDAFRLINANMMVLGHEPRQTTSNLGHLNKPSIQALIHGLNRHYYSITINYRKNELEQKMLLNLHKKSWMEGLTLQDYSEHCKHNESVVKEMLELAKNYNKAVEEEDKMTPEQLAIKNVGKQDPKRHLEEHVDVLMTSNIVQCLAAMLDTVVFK
USP7, sequence (Q93009 whole entry, looked up): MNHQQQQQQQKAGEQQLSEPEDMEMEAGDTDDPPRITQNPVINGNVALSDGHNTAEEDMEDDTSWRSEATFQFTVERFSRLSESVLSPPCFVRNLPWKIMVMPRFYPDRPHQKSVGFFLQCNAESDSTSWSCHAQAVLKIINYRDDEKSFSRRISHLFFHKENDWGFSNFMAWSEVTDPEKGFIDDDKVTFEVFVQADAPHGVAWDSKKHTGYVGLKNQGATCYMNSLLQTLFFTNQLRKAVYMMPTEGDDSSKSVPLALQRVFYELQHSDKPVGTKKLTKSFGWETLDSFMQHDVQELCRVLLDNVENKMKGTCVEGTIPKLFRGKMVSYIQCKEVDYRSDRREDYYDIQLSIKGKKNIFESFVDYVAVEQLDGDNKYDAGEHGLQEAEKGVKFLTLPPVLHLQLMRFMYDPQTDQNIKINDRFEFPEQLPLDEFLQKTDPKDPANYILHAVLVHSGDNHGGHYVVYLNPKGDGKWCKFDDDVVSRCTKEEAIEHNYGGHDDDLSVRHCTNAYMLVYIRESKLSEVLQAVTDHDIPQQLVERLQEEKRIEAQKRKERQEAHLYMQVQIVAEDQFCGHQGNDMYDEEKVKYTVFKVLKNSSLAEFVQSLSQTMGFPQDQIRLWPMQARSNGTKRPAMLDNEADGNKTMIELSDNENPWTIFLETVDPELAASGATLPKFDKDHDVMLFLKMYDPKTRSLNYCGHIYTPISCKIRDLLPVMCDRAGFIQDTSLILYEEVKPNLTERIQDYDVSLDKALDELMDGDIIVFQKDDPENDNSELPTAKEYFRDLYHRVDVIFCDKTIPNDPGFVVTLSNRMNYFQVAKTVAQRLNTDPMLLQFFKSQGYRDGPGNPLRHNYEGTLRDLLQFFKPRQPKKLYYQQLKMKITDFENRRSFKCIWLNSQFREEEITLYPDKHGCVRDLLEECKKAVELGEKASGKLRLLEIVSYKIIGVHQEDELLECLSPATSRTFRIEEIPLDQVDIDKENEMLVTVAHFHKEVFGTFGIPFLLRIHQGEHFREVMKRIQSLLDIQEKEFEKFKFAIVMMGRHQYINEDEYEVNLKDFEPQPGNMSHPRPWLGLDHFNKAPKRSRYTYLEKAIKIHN

O=C(CCl)Nc1ccccc1C(F)(F)F
inactive: USP42 0.398 | USP46 0.0498 | USP47 -0.374 | USP48 -0.257 | USP5 -0.323 | USP54 0.637 | USP7 -0.404 | USP8 -0.029 | USP9X -0.0415 | UniProt O00487 -0.162
